# Reference: PubChem BioAssay (NCATS)
# Records with an inconclusive call do not appear. Where a call stands in place of a potency, no number is given. Active and inactive are the calls of the source. Unless noted, the call rests on the fitted dose curve; in most records, active means well fitted curve in the direction sought with a large enough effect; inconclusive means small, poorly fitted or top-dose-only effect, or another doubt; inactive means no such curve, though single readings can be large; an effect the other way counts as inactive or inconclusive.
# What was measured:
# [1] = Cell Viability - Hek293 (AID 427;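 active means compounds whose dose-response curve shows a full or clear partial loss of cell viability, called from curve shape rather than a numeric limit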;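 further: potency means the concentration at half of the fitted maximal effect; cells exposed to compound for 40 hours at 37 °C before reading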); conditions: qHTS
# How it was run: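 qHTS, human embryonic kidney (adenovirus-transformed) cells; 40 hr cpd, 37 °C; CellTiter-Glo ATP luminescence. Norm: DMSO = 0, 100 uM tamoxifen = 100% inhibition. Hill-fit AC50.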
# [2] = Cell Viability - SH-SY5Y (AID 544); conditions: SH-SY5Y neuroblastoma cell viability; viability change, negative = cytotoxic: at 92.2 µM (top of the series);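 further: cells exposed to compound for 40 hours; nearly all actives have a fitted effect of over 55% in size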
# How it was run: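 Cytotoxicity measured via ATP-dependent luciferase luminescence (CellTiter-Glo) following 40 h, 37 °C exposure of 1500 SH-SY5Y cells per well. Concentration-response data were fitted with the standard Hill equation to give AC50.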
# [3] = Cellular Toxicity (caspase-3) SHSY5Y (AID 657); conditions: SH-SY5Y caspase-3 activation, DMSO zero, 10 µM staurosporine = 100%; series mostly up to 91.7 µM;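 further: cells exposed to compound for 16 hours at 37 °C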
# How it was run: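 Luminescent caspase-3/7 readout (aminoluciferin release) in SH-SY5Y cells after 16 h compound exposure in complete medium. Activity scaled between DMSO basal and 10 uM staurosporine as 100%; concentration-response fitted to Hill equation for AC50.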
# [4] = Cellular Toxicity (caspase-3) Mesangial (AID 660); conditions: mesangial cells, normalized: DMSO 0%, 100 µM tamoxifen 100%; series mostly up to 91.7 µM;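 further: combined caspase 3 and 7 activity read by Caspase-Glo luminescence; cells exposed to compound for 16 h before the caspase read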
# How it was run: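 Caspase 3/7 activation measured by Caspase-Glo 3/7 luminescence (20 min, room temperature) following 16 h exposure of mesangial cells (1000/well); AC50 from Hill-equation fit, normalized to DMSO and 100 uM tamoxifen.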
# [5] = Cell Viability - LYMP2-001 (AID 921); conditions: LYMP2-001 lymphoblastoid cell viability; series mostly up to 92.2 µM;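 further: cells exposed to compound for 24 h at 37 °C; nearly all actives have a fitted effect of over 70% in size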; further: potency means the concentration at half of the fitted maximal effect
# How it was run: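 CellTiter-Glo luminescence (intracellular ATP) after 24 hr compound exposure at 37 C, 2500 lymphoblastoid cells/well in complete medium. AC50 fitted with standard Hill equation; tetraoctylammonium bromide positive control.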
# [6] = MultiTox-Fluor Cytotoxicity Assay - LYMP1-002 - Dead Cells (AID 960); conditions: LYMP1-002 lymphoblastoid cells, dead-cell protease fluorescence; series mostly up to 46.1 µM; further: nearly all actives have a fitted effect of over 60% in size
# How it was run: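 Dead-cell fluorescence (Ex/Em 485/520) after 16 h compound exposure at 37 C of LYMP1-002 lymphoblastoid cells in complete medium; AC50 by Hill equation, with data scaled between DMSO and 15 uM tetraoctylammonium bromide.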
# [7] = Cell Viability - LYMP2-006 (AID 978); conditions: LYMP2-006 lymphoblastoid cell viability, qHTS; series mostly up to 92.2 µM;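 further: cells exposed to compound for 24 hours; nearly all actives have a fitted effect of over 60% in size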; further: potency means the concentration at half of the fitted maximal effect
# How it was run: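 qHTS, 1536-well; 2500 cells/well, 5 hr 37 C; cpd 24 hr 37 C; CellTiter-Glo 30 min RT; luminescence. Tetraoctylammonium bromide pos. ctrl. AC50 via Hill eqn.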
# [8] = qHTS assay for small molecule disruptors of the mitochondrial membrane potential - 1 hr assay (AID 651754; calls by dose curve; further: nearly all actives have a fitted effect of over 35% in size; further: potency means the concentration at half of the fitted maximal effect); conditions: series mostly up to 92.2 µM
# How it was run: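 Mitochondrial potential in living HepG2 cells after 1 hr compound treatment at 37C was read with Mito-MPS dye added for a further 30 min. Red aggregate and green monomer fluorescence were measured; loss of potential leaves dye as cytoplasmic monomers.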
# [9] = qHTS assay for small molecule disruptors of the mitochondrial membrane potential - 5 hr assay (AID 651755; calls by dose curve; further: nearly all actives have a fitted effect of over 40% in size; further: potency means the concentration at half of the fitted maximal effect); conditions: JC-1-type ratio dye; series mostly up to 92.2 µM
# How it was run: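 Membrane-potential dye readout: red aggregate (540 ex/590 em) versus green monomer (490 ex/535 em) fluorescence after 30 min dye loading, following 5 hr compound exposure at 37C of overnight-plated HepG2 cells.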
# [10] = biological target: Nuclear receptor ROR-gamma (Homo sapiens) (UniProt P51449); test: qHTS assay for small molecule antagonists of the retinoid-related orphan receptor gamma (ROR-gamma) signaling pathway (AID 651802); conditions: ROR-gamma antagonist cell reporter assay; series mostly up to 92.2 µM;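 further: CHO cells with doxycycline-induced ROR-gamma expression; luciferase reporter luminescence driven by ROR response element; nearly all actives have a fitted effect of over 60% in size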
# Nuclear receptor ROR-gamma (Homo sapiens), sequence (P51449 whole entry, looked up): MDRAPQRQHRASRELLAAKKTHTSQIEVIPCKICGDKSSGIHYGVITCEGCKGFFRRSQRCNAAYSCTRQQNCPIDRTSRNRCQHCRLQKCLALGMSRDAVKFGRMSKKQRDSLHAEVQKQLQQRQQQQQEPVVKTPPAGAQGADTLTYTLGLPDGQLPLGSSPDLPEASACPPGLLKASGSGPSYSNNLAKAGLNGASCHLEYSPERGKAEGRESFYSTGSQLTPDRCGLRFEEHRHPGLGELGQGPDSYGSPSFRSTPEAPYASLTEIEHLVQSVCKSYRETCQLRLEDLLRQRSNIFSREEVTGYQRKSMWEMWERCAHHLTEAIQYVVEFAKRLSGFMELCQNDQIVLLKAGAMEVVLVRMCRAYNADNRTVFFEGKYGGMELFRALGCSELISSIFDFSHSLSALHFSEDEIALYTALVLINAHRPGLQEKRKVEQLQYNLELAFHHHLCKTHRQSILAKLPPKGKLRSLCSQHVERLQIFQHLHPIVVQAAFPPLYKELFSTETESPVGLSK
# How it was run: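 Luminescence (One-Glo, 30 min RT) measured 16 h after compound addition and doxycycline induction at 37C. Reporter: RORE-luciferase under TET-inducible ROR-gamma in CHO cells.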
# [11] = Cell Viability - N2a (AID 540); conditions: N2a mouse neuroblastoma cell viability; activity change, negative = cytotoxicity: at 92.2 µM (top of the series); further: nearly all actives have a fitted effect of over 45% in size
# How it was run: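 CellTiter-Glo ATP luminescence, read 20 min after reagent at room temperature, reported viability following 40 h compound treatment at 37 °C. N2a mouse neuroblastoma cells seeded 1500/well; Hill equation gave AC50.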
# [12] = Cellular Toxicity (caspase-3) H-4-II-E (AID 663); conditions: H-4-II-E rat hepatoma; Potency: caspase-3 activation; series mostly up to 92.2 µM;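 further: cells exposed to compound for 16 hr before readout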
# How it was run: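 Caspase 3/7 activation measured by luminescent aminoluciferin substrate cleavage after 16 hr compound treatment of H-4-II-E cells in complete medium. Increase normalized between DMSO (basal) and 100 uM tamoxifen (100%); Hill-equation AC50 from concentration-response.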
# [13] = Cellular Toxicity (caspase-3) NIH 3T3 (AID 666); conditions: NIH 3T3 caspase-3 activation, apoptosis/toxicity; series mostly up to 92.2 µM;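 further: caspase signal read after 16 h compound exposure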
# How it was run: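 Caspase-Glo 3/7 luminescence reported caspase activation in 1000 NIH 3T3 cells/well after 16 h compound exposure at 37 C. DMSO set basal and 100 uM tamoxifen set 100% stimulation; concentration-response modeled with the Hill equation for AC50.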
# [14] = Cell Viability - LYMP2-009 (AID 968); conditions: LYMP2-009 lymphoblastoid cell viability; series mostly up to 92.2 µM;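 further: cells exposed to compound for 24 h at 37 °C; nearly all actives have a fitted effect of over 55% in size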; further: potency means the concentration at half of the fitted maximal effect
# [15] = biological target: Vitamin D3 receptor (Homo sapiens) (UniProt P11473); test: qHTS assay for small molecule antagonists of vitamin D receptor signaling (AID 588541; calls by dose curve;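 further: receptor activated by calcitriol during compound treatment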); conditions: HEK293T VDR-UAS-bla, beta-lactamase ratio, antagonist mode; series mostly up to 76.7 µM
# Vitamin D3 receptor (Homo sapiens), sequence (P11473 whole entry, looked up): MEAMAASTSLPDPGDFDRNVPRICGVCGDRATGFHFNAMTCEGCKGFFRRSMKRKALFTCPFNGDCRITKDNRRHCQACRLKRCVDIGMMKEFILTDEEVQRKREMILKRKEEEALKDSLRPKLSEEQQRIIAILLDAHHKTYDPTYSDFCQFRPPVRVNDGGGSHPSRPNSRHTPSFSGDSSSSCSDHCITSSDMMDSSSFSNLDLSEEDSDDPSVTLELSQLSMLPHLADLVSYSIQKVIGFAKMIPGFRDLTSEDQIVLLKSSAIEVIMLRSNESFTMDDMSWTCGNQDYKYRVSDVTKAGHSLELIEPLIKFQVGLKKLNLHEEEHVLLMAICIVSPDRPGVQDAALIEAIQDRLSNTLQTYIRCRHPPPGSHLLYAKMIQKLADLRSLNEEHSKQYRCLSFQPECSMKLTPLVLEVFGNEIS
# How it was run: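 Antagonist-mode beta-lactamase reporter assay: HEK293T VDR-UAS-bla cells were exposed to titrated compound alongside 1-alpha,25-dihydroxyvitamin D3 at 3 nM final for 16 h. Values were normalized to the 50 nM agonist control and DMSO basal, with IC50 and efficacy from Hill equation fits.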
# [16] = qHTS assay for small molecule agonists of retinoid X receptor alpha signaling (AID 588544; calls by dose curve); conditions: HEK293T RXRa-UAS-bla, beta-lactamase reporter, 18 h; 530 nm emission
# [17] = biological target: Retinoic acid receptor RXR-alpha (Homo sapiens) (UniProt P19793); test: as above; conditions: HEK293T RXRa-UAS-bla, beta-lactamase reporter, 18 h; series mostly up to 76.7 µM
# Retinoic acid receptor RXR-alpha (Homo sapiens), sequence (P19793 whole entry, looked up): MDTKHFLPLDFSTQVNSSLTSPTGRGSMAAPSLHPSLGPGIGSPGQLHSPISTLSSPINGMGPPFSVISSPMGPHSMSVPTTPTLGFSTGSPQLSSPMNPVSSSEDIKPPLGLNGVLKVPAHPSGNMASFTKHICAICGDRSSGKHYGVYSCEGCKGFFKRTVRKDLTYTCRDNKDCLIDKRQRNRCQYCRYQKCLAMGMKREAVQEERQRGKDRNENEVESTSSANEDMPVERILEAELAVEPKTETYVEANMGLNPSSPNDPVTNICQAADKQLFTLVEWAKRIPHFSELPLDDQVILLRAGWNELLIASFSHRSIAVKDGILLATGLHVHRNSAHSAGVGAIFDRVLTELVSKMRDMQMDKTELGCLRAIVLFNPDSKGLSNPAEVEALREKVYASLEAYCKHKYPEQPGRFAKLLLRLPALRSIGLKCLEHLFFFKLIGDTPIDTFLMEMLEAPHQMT
# [18] = biological target: Thyroid hormone receptor beta (Homo sapiens) (UniProt P10828); test: qHTS assay for small molecule antagonists of thyroid hormone receptor beta signaling (AID 588547; active means well fitted inhibition curve with a large enough effect in the signal ratio, with a control signal flat, not every such curve was filed as active; the % refers to the signal ratio;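 further: cells stimulated with 0.4 nM T3 agonist during compound exposure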); conditions: TR-UAS-bla HEK293, beta-lactamase ratio, antagonist mode, 18 h
# Thyroid hormone receptor beta (Homo sapiens), sequence (P10828 whole entry, looked up): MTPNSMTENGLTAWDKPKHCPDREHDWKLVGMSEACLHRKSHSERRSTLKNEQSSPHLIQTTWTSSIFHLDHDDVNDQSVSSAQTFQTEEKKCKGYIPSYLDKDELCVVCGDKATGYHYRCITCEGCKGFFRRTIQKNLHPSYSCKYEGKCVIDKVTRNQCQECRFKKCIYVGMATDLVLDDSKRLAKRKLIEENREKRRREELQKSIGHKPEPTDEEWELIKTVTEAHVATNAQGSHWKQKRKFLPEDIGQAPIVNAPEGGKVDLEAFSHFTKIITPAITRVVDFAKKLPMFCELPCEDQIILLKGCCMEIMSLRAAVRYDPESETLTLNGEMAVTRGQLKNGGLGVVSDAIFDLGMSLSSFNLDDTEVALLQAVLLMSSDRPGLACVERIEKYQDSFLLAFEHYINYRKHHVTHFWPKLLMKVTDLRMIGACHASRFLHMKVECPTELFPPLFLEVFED
# How it was run: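 Inhibition of T3-driven (0.4nM final) beta-lactamase reporter activity was measured over 0.59 nM to 92 uM compound after 18 h at 37 C. The cells were GripTite HEK293 TR-UAS-bla in charcoal/dextran-stripped serum, with CCF4 ratio read-out and IC50 from Hill fits.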
# [19] = qHTS assay for small molecule agonists of the antioxidant response element (ARE) signaling pathway measured by Nrf2-dependant transcriptional activity - cell viability counter screen (AID 720653; active means well fitted curve in the direction sought with a large enough effect in the repeat runs; an effect the other way counts as inactive or inconclusive); conditions: ARE-bla HepG2 viability, CellTiter-Glo ATP luminescence, 16 h; stronger effect = lower value
# How it was run: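 Cytotoxicity counter screen: intracellular ATP quantified by CellTiter-Glo luminescence in the same ARE-bla HepG2 plates, after 16 h compound exposure and a 2 h beta-lactamase substrate step.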
# [20] = qHTS assay for cell viability of HEK293 cells (AID 743288); conditions: ATP luminescence (CellTiter-Glo), 18 h, stronger effect = lower value; further: nearly all actives have a fitted effect of over 50% in size
# How it was run: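 ATP luminescence (CellTiter-Glo) reports metabolically competent cell number after parental HEK293 cells, 2,000/well, were treated with DMSO-dissolved compounds for 18 h at 37 C; reagent incubation 30 min, room temperature.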
smiles,measurement,setting,value
Nc1cc(Cl)ccc1O,Potency,[1],> 92 µM (inactive)
same,"viability change, negative = cytotoxic",[2],-87.6% (active)
same,outcome,[3],inactive
same,outcome,[4],inactive
same,Potency,[5],inactive
same,Potency,[6],inactive
same,Potency,[7],inactive
same,Potency,[8],29.8 µM (active)
same,Potency,[9],33.5 µM (active)
same,Potency,[10],inactive
CCCCC(CC)COC(=O)c1ccc(C(=O)OCC(CC)CCCC)c(C(=O)OCC(CC)CCCC)c1 (configuration not stated),Potency,[1],> 92 µM (inactive)
same,Potency,[11],inactive
same,Potency,[2],inactive
same,outcome,[3],inactive
same,outcome,[4],inactive
same,Potency,[12],inactive
same,Potency,[13],inactive
same,Potency,[5],inactive
same,Potency,[6],inactive
same,Potency,[14],inactive
same,Potency,[7],inactive
same,outcome,[15],inactive
same,max response,[16],-8.52%
same,outcome,[17],inactive
same,activity change % (negative = inhibition),[18],11.5% (inactive)
same,Potency,[10],inactive
same,max response,[19],-7.7% (inactive)
N#CC(Cl)(Cl)Cl,Potency,[1],> 92 µM (inactive)
same,Potency,[11],inactive
same,Potency,[2],inactive
same,outcome,[3],inactive
same,Potency,[12],inactive
same,Potency,[13],inactive
same,Potency,[5],inactive
same,Potency,[7],inactive
same,max response,[16],-10.8%
same,outcome,[17],inactive
same,Potency,[8],inactive
same,Potency,[9],inactive
same,Potency,[10],inactive
same,max response,[19],1.54% (inactive)
same,max response,[20],-13% (inactive)
CN(C)c1ccc(N)cc1,"activity change, negative = cytotoxicity",[11],-109% (active)
same,"viability change, negative = cytotoxic",[2],-91.2% (active)
same,outcome,[3],inactive
same,outcome,[4],inactive
same,Potency,[13],inactive
same,Potency,[5],50.1 µM (active)
same,Potency,[6],inactive
same,Potency,[14],50.1 µM (active)
same,Potency,[7],50.1 µM (active)
same,outcome,[15],inactive
same,max response,[16],-18.3%
same,outcome,[17],inactive
same,activity change % (negative = inhibition),[18],8.59% (inactive)
same,Potency,[8],29.8 µM (active)
same,Potency,[9],29.8 µM (active)
